We go through six compounds from PubChem BioAssay (EPA / NIEHS).

Experiment [1] is described as follows: ATG_CRE_CIS: Attagene CIS-FACTORIAL HepG2 Assay for human cAMP Responsive Element (CRE) binding protein 3 (AID 2282926). Particulars: HepG2 CRE cis-reporter, Attagene multiplexed mRNA; actives raise or lower the signal. Put shortly: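 Capillary electrophoresis of 6-FAM-labelled, HpaI-digested PCR products quantified reporter transcripts. These came from HepG2 transiently transfected with cis-element reporters and exposed to test chemicals for 24 hours, with DMSO defining baseline activity.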

The nature of experiment [2]: ATG_CMV_CIS: Attagene CIS-FACTORIAL HepG2 Assay for human CMV (Internal Marker) (AID 2282928).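 Further: endpoint acts as a background internal control marker rather than a target.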 Particulars: HepG2 CMV promoter reporter, transcription factor profiling; actives raise or lower the signal. Put shortly: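 Reporter transcripts from transfected HepG2 cells are isolated after 24 h of chemical dosing, reverse-transcribed and amplified. Fragments labeled with 6-FAM are cut with HpaI and quantified by capillary electrophoresis; DMSO defines baseline.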

Experiment [3] in a line: ATG_BRE_CIS: Attagene CIS-FACTORIAL HepG2 Assay for human Bone Morphogenetic Protein (BMP) Response Element (BRE) (AID 2282933). Particulars: HepG2 BMP response element reporter, Attagene transcription factor profiling; actives raise or lower the signal. In outline:
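Transient MRTU transfection of human HepG2 liver cells; 24 h compound treatment; total RNA isolated, reverse-transcribed, PCR-amplified, 6-FAM labelled, HpaI-cut, capillary electrophoresis. DMSO = negative control/baseline, bidirectional fit.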

Experiment [4] in a line: ATG_Ets_CIS: Attagene CIS-FACTORIAL HepG2 Assay for human Erythroblast Transformation Specific (ETS) (AID 2282941). The settings on record: HepG2 ETS cis-reporter transcription, actives raise or lower the signal. In outline:
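Bidirectional fit versus DMSO of reporter mRNA signal, detected by RT-PCR and capillary electrophoresis in HepG2 cells transiently transfected with cis-element reporters and dosed 24 h.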

Experiment [5] in a line: ATG_FoxO_CIS: Attagene CIS-FACTORIAL HepG2 Assay for human Forkhead box O (FoxO) (AID 2282943). Particulars: HepG2 Attagene cis-reporter, FoxO element, mRNA; actives raise or lower the signal. Put shortly:
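Read-out: fluorescence of 6-FAM-labelled reporter cDNA fragments resolved by capillary electrophoresis. Transiently transfected HepG2 cells were dosed for 24 h; activity fitted in both directions relative to DMSO controls.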

The nature of experiment [6]: ATG_GATA_CIS: Attagene CIS-FACTORIAL HepG2 Assay for human GATA Binding Protein (AID 2282944). The settings on record: HepG2 GATA cis-element reporter, Attagene multiplex mRNA; actives raise or lower the signal. In outline:
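Transient MRTU transfection, HepG2, 24 h compound exposure. Total RNA → oligo(dT) RT → PCR → 6-FAM primer extension → HpaI cut → CE. Bidirectional fit vs DMSO.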

The target in experiment [7] is Hypoxia-inducible factor 1-alpha (Homo sapiens) (UniProt Q16665). Kind of experiment: ATG_HIF1a_CIS: Attagene CIS-FACTORIAL HepG2 Assay for human Hypoxia Inducible Factor 1 (HIF1A) (AID 2282951). Particulars: HepG2 Attagene cis-factorial HIF1a reporter transcription; actives raise or lower the signal. Put shortly:
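Activity is fitted in both directions relative to DMSO. Reporter transcripts are read by RT-PCR, fluorescent primer extension and capillary electrophoresis after 24 h chemical treatment. The cells are HepG2 carrying transiently transfected cis-element-driven reporter units responding to endogenous factors.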

In experiment [8] the target is Hepatocyte nuclear factor 6 (Homo sapiens) (UniProt Q9UBC0). Put plainly: ATG_HNF6_CIS: Attagene CIS-FACTORIAL HepG2 Assay for human Hepatocyte Nuclear Factor 6 (HNF6) (AID 2282952). The settings on record: HepG2 Attagene cis-factorial HNF6 reporter transcription; actives raise or lower the signal. In outline:
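Activity values derive from bidirectional fitting against DMSO of reporter mRNA levels, measured by capillary electrophoresis of labelled RT-PCR products from HepG2 cells exposed 24 h.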

Experiment [9] has as its target Heat shock factor protein 1 (Homo sapiens) (UniProt Q00613). Kind of experiment: ATG_HSE_CIS: Attagene CIS-FACTORIAL HepG2 Assay for human Heat Shock Transcription Factor 1 (HSE) (AID 2282953). Particulars: HepG2 HSE cis-reporter, Attagene RNA transcription; actives raise or lower the signal. In outline:
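HepG2, transient MRTU transfection, cis-promoter reporters (endogenous TF activity). 24 h compound. RNA → oligo(dT) RT → PCR → 6-FAM primer extension → HpaI cut → CE. Bidirectional fit vs DMSO.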

A short description of experiment [10]: ATG_MRE_CIS: Attagene CIS-FACTORIAL HepG2 Assay for human Metal Responsive Element (MRE) (AID 2282954). The settings on record: HepG2 MRE cis-reporter transcription, Attagene multiplex; actives raise or lower the signal. In outline: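 RT-PCR/capillary electrophoresis readout of reporter mRNA, 24 h post-dosing, in HepG2 cells transfected with multiplexed cis-regulated reporter constructs. Gain or loss of signal fitted bidirectionally against DMSO baseline.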

A short description of experiment [11]: ATG_SREBP_CIS: Attagene CIS-FACTORIAL HepG2 Assay for human Sterol Regulatory Element Binding (SREBP) (AID 2282962). The settings on record: HepG2 Attagene cis-factorial SREBP reporter, mRNA; actives raise or lower the signal. Put shortly:
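In this cis-format assay, HepG2 liver cells express reporters controlled by promoter elements responsive to native transcription factors. Exposure lasts 24 h; reporter mRNA fluorescence from capillary electrophoresis gives the signal, fitted bidirectionally against DMSO.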

Experiment [12] in a line: ATG_NF_kB_CIS: Attagene CIS-FACTORIAL HepG2 Assay for human Nuclear Factor Kappa B (NF-kB) (AID 2282991). Particulars: HepG2 Attagene cis-factorial NF-kB reporter mRNA; actives raise or lower the signal. In outline:
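Readout is reporter transcript level, gain or loss versus DMSO, measured 24 h post-dose via RT-PCR, fluorescent labelling and capillary electrophoresis. Human HepG2 liver cells carried transiently transfected CIS reporter constructs reflecting endogenous factors.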

Experiment [13] can be described thus: ATG_NRF2_ARE_CIS: Attagene CIS-FACTORIAL HepG2 Assay for human Nuclear Factor Erythroid 2 Related Factor 2 (NFR2) response to Antioxidant Response Elements (ARE) (AID 2282992). The settings on record: HepG2 Attagene ARE/NRF2 reporter, transcription factor activity; actives raise or lower the signal. In outline:
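Using transiently transfected HepG2 cells exposed for 24 h, reporter mRNA levels were determined by RT-PCR with fluorescent primer extension and capillary electrophoresis, analysed for gain or loss of signal against DMSO.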

Experiment [14] addresses Cellular tumor antigen p53 (Homo sapiens) (UniProt P04637). Kind of experiment: ATG_p53_CIS: Attagene CIS-FACTORIAL HepG2 Assay for human p53 Transcription Factor (AID 2282994). Particulars: HepG2 p53 cis-element reporter, Attagene mRNA; actives raise or lower the signal. In outline:
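In HepG2 cells, reporter transcription units under cis-regulatory promoters were transiently introduced. Following 24 h treatment, RNA was processed to labelled, digested cDNA fragments read by capillary electrophoresis; fitting was bidirectional versus DMSO.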

The nature of experiment [15]: ATG_XTT_Cytotoxicity: Cytotoxicity Assessment in the Attagene TRANS-FACTORIAL HepG2 Assay (AID 2283584; active means hit-call score of the fitted dose curve at least 0.9, where 1 is the maximum). In outline:
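HepG2 human liver cells, transiently transfected with multiple GAL4-UAS reporter units, were dosed and read at 24 h by XTT as cell number. Loss of signal was fitted relative to DMSO negative control baseline.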

The target of experiment [16] is Aryl hydrocarbon receptor (Homo sapiens) (UniProt P35869). Put plainly: ATG_Ahr_CIS: Attagene CIS-FACTORIAL HepG2 Assay for human Aryl Hydrocarbon Receptor (Ahr) (AID 2282930). Particulars: HepG2 AhR cis-factorial reporter transcription; actives raise or lower the signal. Put shortly: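 Read-out: reporter mRNA quantified by RT-PCR with fluorescent primer extension and capillary electrophoresis. Human HepG2 liver cells carried transfected cis-promoter reporter units and were exposed to chemical for 24 h; gain or loss fitted relative to DMSO.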
Chain of Aryl hydrocarbon receptor (Homo sapiens) (P35869 whole entry, looked up): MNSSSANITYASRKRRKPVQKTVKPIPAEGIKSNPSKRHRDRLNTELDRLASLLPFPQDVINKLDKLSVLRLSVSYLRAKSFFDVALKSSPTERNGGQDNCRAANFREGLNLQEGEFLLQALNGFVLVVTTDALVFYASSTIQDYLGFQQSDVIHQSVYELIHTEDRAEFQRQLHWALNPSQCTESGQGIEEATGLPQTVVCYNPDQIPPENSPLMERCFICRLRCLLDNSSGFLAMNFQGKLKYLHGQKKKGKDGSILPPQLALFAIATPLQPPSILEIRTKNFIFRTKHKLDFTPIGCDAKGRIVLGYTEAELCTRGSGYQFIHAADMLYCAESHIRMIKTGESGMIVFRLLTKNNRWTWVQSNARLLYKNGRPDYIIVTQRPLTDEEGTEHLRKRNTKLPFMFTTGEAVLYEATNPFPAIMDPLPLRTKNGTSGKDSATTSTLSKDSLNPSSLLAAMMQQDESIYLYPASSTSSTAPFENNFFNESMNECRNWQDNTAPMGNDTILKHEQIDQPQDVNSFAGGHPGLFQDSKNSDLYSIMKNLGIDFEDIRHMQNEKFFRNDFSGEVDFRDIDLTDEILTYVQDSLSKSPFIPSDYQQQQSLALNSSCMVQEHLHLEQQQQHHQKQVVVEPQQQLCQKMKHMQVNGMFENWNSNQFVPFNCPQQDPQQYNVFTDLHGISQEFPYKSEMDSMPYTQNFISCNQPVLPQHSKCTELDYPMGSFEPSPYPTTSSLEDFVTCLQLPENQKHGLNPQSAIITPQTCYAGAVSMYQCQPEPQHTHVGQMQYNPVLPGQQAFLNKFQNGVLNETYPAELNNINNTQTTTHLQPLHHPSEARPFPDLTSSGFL

A short description of experiment [17]: ATG_AP_1_CIS: Attagene CIS-FACTORIAL HepG2 Assay for human Activator Protein 1 (AP-1) (AID 2282931). Particulars: HepG2 Attagene cis-factorial AP-1 reporter mRNA; actives raise or lower the signal. In outline:
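Readout is reporter transcript level from endogenous transcription factor activity, quantified by RT-PCR with fluorescent primer extension and capillary electrophoresis. Transiently transfected HepG2 cells, 24 h exposure. Curves fitted both directions versus DMSO.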

Experiment [18] concerns the target Hepatocyte nuclear factor 3-beta (Homo sapiens) (UniProt Q9Y261). Kind of experiment: ATG_FoxA2_CIS: Attagene CIS-FACTORIAL HepG2 Assay for human Forkhead box A2 (FOXA2) (AID 2282942). Particulars: HepG2 cis-reporter transcription factor activity, 24 h; actives raise or lower the signal. Put shortly:
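Endogenous transcription factor activity is captured via cis-element-driven reporter transcripts in transfected HepG2. Total RNA taken at 24 h post-dosing; labelled RT-PCR products resolved by capillary electrophoresis. Gain or loss fitted versus DMSO.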

Experiment [19] deals with Paired box protein Pax-6 (Homo sapiens) (UniProt P26367). Put plainly: ATG_Pax6_CIS: Attagene CIS-FACTORIAL HepG2 Assay for human Paired Box 6 (PAX6) (AID 2282956). Particulars: HepG2 CIS-FACTORIAL PAX6 reporter transcription, RNA readout; actives raise or lower the signal. Put shortly:
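DMSO-referenced bidirectional fits of reporter mRNA fluorescence; HepG2 with transient cis-promoter MRTUs, 24 h post-dose, RT-PCR plus capillary electrophoresis detection.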

Experiment [20] can be described thus: ATG_VDRE_CIS: Attagene CIS-FACTORIAL HepG2 Assay for human Vitamin D Receptor Element (VDRE) (AID 2282968). The settings on record: HepG2 VDRE cis-reporter transcription, actives raise or lower the signal. Put shortly: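 Transient MRTU transfection of HepG2, 24 h compound exposure. Readout: reporter transcripts via RT-PCR and capillary electrophoresis, fluorescence. Bidirectional fit vs DMSO.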

Each structure is given as a SMILES string. Inconclusive results are not listed. Active and inactive are the calls of the source. How the source made its calls, unless noted: active means hit-call score of the fitted dose curve at least 0.9, where 1 is the maximum; inactive means score below 0.9.

Chain of Hepatocyte nuclear factor 6 (Homo sapiens) (Q9UBC0 whole entry, looked up): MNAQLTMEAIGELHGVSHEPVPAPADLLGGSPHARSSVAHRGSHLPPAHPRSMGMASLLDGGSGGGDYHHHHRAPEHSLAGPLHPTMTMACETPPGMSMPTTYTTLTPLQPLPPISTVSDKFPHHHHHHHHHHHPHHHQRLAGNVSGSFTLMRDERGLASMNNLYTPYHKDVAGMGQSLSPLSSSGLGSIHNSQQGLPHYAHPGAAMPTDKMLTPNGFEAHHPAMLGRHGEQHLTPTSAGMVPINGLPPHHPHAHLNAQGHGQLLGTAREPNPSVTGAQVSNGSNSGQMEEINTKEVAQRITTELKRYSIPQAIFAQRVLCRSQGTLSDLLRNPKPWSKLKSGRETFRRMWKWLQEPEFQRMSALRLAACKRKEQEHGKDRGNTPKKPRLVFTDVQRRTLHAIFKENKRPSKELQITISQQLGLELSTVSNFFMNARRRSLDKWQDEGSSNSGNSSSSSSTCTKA
Chain of Paired box protein Pax-6 (Homo sapiens) (P26367 whole entry, looked up): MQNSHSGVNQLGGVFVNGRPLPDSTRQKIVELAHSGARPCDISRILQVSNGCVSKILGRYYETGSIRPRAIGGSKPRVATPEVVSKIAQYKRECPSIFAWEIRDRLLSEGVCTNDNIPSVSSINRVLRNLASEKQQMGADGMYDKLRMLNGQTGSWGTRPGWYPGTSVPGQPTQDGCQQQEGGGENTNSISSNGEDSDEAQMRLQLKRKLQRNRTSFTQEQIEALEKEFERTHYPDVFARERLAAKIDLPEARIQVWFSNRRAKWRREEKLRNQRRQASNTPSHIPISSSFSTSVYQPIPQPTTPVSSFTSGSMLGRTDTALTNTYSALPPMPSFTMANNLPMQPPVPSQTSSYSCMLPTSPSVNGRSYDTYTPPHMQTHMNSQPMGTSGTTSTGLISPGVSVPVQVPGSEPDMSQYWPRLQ
Chain of Heat shock factor protein 1 (Homo sapiens) (Q00613 whole entry, looked up): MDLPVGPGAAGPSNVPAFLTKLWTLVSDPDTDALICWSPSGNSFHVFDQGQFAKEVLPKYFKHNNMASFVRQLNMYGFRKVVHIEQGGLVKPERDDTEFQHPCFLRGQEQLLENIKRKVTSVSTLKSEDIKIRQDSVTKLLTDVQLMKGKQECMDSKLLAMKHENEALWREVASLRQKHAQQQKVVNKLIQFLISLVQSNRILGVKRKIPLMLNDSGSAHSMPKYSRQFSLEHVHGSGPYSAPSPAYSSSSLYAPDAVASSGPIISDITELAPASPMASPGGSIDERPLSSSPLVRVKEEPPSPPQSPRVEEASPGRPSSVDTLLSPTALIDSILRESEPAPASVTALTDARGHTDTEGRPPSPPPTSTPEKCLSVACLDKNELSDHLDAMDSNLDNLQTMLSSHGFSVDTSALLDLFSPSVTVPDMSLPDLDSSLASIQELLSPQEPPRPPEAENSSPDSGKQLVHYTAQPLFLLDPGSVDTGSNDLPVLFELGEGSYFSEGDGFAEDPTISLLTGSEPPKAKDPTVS
Chain of Hepatocyte nuclear factor 3-beta (Homo sapiens) (Q9Y261 whole entry, looked up): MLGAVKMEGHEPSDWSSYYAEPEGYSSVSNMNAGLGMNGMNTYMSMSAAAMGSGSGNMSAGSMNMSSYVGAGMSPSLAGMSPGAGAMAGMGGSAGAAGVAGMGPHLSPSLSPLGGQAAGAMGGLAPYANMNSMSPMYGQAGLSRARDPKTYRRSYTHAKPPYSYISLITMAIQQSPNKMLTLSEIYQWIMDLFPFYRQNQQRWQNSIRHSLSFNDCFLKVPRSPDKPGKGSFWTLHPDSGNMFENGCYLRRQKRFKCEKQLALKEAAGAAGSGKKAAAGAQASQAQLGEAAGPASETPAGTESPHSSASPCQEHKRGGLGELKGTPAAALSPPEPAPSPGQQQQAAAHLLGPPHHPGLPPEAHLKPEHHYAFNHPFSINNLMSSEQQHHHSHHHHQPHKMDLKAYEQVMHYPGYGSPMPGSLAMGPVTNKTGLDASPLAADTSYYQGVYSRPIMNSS
Chain of Hypoxia-inducible factor 1-alpha (Homo sapiens) (Q16665 whole entry, looked up): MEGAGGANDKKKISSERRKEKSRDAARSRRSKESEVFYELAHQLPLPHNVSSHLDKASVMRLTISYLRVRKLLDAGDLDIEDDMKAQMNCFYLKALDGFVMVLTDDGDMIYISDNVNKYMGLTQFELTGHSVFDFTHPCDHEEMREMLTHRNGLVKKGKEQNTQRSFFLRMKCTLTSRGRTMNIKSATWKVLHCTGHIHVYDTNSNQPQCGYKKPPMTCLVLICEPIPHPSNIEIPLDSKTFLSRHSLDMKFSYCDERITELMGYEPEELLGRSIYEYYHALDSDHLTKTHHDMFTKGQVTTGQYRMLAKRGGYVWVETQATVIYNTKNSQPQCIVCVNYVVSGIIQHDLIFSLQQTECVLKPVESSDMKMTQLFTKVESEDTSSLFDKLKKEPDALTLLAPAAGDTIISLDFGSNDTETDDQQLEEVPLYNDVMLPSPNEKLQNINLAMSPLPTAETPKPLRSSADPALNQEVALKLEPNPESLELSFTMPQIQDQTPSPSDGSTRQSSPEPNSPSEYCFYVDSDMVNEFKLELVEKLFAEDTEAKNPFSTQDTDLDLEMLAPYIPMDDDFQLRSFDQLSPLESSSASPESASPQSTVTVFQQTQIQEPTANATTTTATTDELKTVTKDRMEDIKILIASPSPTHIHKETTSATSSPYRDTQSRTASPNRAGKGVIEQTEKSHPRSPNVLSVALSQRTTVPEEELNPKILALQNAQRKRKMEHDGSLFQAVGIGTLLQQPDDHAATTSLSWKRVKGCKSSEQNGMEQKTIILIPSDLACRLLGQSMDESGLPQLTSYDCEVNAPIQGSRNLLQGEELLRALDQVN
Chain of Cellular tumor antigen p53 (Homo sapiens) (P04637 whole entry, looked up, the tested form may be a part): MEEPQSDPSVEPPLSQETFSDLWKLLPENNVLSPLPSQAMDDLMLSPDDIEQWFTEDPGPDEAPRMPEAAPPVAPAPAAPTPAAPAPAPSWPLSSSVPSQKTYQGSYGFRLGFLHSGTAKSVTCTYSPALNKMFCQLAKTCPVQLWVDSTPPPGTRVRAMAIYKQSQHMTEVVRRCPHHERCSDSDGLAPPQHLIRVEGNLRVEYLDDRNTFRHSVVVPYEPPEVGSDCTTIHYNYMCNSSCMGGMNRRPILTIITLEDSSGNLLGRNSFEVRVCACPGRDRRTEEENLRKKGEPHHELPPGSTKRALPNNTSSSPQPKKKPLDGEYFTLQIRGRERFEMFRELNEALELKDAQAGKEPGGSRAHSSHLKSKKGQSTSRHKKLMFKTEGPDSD

On to `CCOC(=O)COc1ccc(Cl)cc1Cl`, for which the compound was called inactive in experiment [1], in experiment [2], in experiment [3], in experiment [4], in experiment [5] and in experiment [6]. Further, the outcome in experiment [7], in experiment [8], in experiment [9], in experiment [10], in experiment [11] and in experiment [12] was inactive. In addition, the call in experiment [13], in [14] and in experiment [15] was inactive.

As for `CCc1cccc(C)c1N(C(=O)CCl)[C@@H](C)COC`, the compound was classed as inactive in experiment [1], in experiment [16], in experiment [17], in experiment [4], in experiment [18] and in [5]. Besides, the compound was classed as inactive in experiment [6], in [7], in experiment [8], in experiment [9], in experiment [19] and in [12]. For the same compound, the call in experiment [14] and in [15] was inactive. Moreover, the results for the AC50 in experiment [10], in experiment [20] and in experiment [13] were 31.3 µM (active), 2.13 µM (active) and 7.39 µM (active), respectively.

Take `CC=Cc1ccc2c(c1)OCO2`: the result in experiment [1], in experiment [3], in [4], in experiment [18], in [5] and in experiment [6] was inactive. Besides, the call in experiment [7], in experiment [8], in experiment [9], in experiment [10], in experiment [19] and in experiment [11] was inactive. For the same compound, the outcome in experiment [20], in experiment [12], in experiment [13], in experiment [14] and in [15] was inactive.

For the compound `Nc1cc(Cl)cc(Cl)c1`, the compound was called inactive in experiment [2], in experiment [16], in [17], in [3], in experiment [4] and in experiment [18]. The compound was called inactive in experiment [5], in experiment [6], in experiment [7], in experiment [8], in experiment [9] and in [10]. For the same compound, the compound was called inactive in experiment [19], in [20], in experiment [12], in experiment [13], in [14] and in experiment [15].

As to `CN1C(=O)CCS(=O)(=O)C1c1ccc(Cl)cc1` (centres undefined), the outcome in experiment [2], in experiment [16], in [17], in experiment [3], in experiment [4] and in experiment [18] was inactive. Besides, the compound was called inactive in experiment [5], in [6], in experiment [8], in [9], in [19] and in experiment [11]. Besides, the compound was called inactive in experiment [20], in experiment [12], in [13] and in experiment [15].

Consider `CCC(=O)c1ccc(Cl)cc1`, for which the compound was called inactive in [2], in experiment [16], in experiment [17], in experiment [4], in experiment [18] and in experiment [5]. For the same compound, the compound was classed as inactive in experiment [6], in experiment [7], in experiment [8], in experiment [9], in experiment [10] and in experiment [11]. The call in experiment [20], in [12], in experiment [13] and in experiment [15] was inactive.

By AC50 is commonly meant the concentration giving half of the maximal activity seen.
